# In PubChem BioAssay AID588519 (ICCB-Longwood Screening Facility, Harvard Medical School, 2011):
# Among all 150,000 compounds or so, about 1,000 (0.67%) were called active. Cut-off read from the data, not from the text of the source: active = % elongation below about 90%; inactive = the rest, inconclusive results apart. Only a selection was taken, and actives are over-represented in it overall.
# Biological target: Genome polyprotein (Poliovirus type 1 (strain Mahoney)) (UniProt P03300)
# Assay: inhibitors of poliovirus polymerase RNA elongation – biochemical, fluorescence polarization, total intensity, primary screen (AID 588519); for z-score: compound at 16.7 µg/mL
# Conditions: stronger effect = lower value; for % elongation: compound at 16.7 µg/mL; for z-score: measured here: FP z-score
# [1] = measured here: total intensity read-out
# Genome polyprotein (Poliovirus type 1 (strain Mahoney)), sequence (P03300 1749-2209 limits assumed): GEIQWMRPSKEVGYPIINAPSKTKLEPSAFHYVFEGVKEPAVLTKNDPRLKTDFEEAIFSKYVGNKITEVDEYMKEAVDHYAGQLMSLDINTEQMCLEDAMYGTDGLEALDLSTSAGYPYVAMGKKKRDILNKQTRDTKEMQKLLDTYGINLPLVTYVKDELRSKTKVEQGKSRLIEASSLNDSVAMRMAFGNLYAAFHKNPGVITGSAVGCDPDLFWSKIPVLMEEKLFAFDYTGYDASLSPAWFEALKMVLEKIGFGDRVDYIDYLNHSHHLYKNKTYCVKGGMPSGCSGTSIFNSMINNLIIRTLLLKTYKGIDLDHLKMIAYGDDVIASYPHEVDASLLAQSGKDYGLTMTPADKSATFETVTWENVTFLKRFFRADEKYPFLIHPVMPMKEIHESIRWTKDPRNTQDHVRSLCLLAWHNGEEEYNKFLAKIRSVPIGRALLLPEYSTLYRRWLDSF
SMILES,% elongation,z-score,% elongation [1]
CCC(Cc1ccccc1)NC(=O)c1ccco1 (stereo not given),99% (inactive),-0.3,100%
Clc1nc2ccccc2c(N2CCCCC2)c1CNC1CC1,104% (inactive),0.8,105%
O=C1c2ccccc2C(=O)C1c1ccc2ccccc2c1,93% (inactive),-1.3,92%
O=C(NCc1ccncc1)C1CCN(C(=O)c2cccc(Cl)c2)CC1,99% (inactive),-0.2,102%
COC1CC(O[C@@H]2[C@H](C)[C@H](OC3OC(C)CC(N(C)C)C3OC(C)=O)[C@H](C)CC3(CO3)C(=O)[C@@H](C)C(OC(C)=O)[C@H](C)[C@H](C)OC(=O)[C@@H]2C)OC(C)C1OC(C)=O (stereo not given in full),100% (inactive),0.2,103%
O=C(COC(=O)c1cccs1)NCc1cccs1,100% (inactive),-0.1,101%
OC1CCN(C(=S)Nc2ccccc2)CC1,101% (inactive),0,100%
O=C(CCc1nc(CN2CCN(S(=O)(=O)c3ccc(F)cc3)CC2)no1)N1CCCCC1,109% (inactive),0.3,112%
Cn1cccc1C(=O)Nc1nccs1,111% (inactive),0.9,116%
CCN(CC)CCN1COc2c(cc(Cl)c3cccnc23)C1,84% (active),-5.8,80%
Cc1ccc2nc(C)c3c(c2c1)N(c1ccccc1)CC3,89% (active),-2.3,89%
CCOC(=O)c1c(NC(=O)COc2cc(C)ccc2C(C)C)sc(C)c1C,89% (active),-2.6,88%
COc1ccc(-c2cc(C(=O)Nc3sc4c(c3C(N)=O)CCCC4)no2)cc1,100% (inactive),-0.5,102%
Cc1noc(C)c1CSc1nnc(-c2ccccc2Br)n1Cc1ccccc1,96% (inactive),-0.6,102%
CC(=O)Nc1nc2ccccc2n1Cc1ccc(C)cc1,100% (inactive),-0.7,102%
Cc1c(C(=O)NC(C)CCc2ccccc2)oc2c1C(=O)CCC2 (stereo not given),102% (inactive),0,102%
CC(=O)Oc1c[n+]([O-])n(-c2ccccc2)n1,97% (inactive),-0.6,100%
COc1cc(NC(=O)CN2CCN(S(=O)(=O)c3ccc(Br)cc3)CC2)cc(OC)c1,114% (inactive),1.5,102%
O=C1C(Nc2ccc(O)cc2)=C(n2nnc3ccccc32)C(=O)c2ccccc21,79% (active),-2.2,79%
CCCCOC(=O)Nc1nccs1,100% (inactive),-0.4,99%
